Results published in PubChem BioAssay AID1566 (Sanford-Burnham Center for Chemical Genomics, 2009).
In all, about 290,000 compounds went through this assay and about 1,800 (0.62%) were called active. This is one part of a sample in which actives are shown more often than they occur. Unmarked numbers belong to inactive results. No stated cut-off is given here; in the data, active means inhibition above about 50%; inactive means the rest.

Test: inhibition of NOD2-driven NF-kB reporter – cell-based, luminescence, uHTS, HEK293 (AID 1566)
Settings: HEK293 NOD2/NF-kB luciferase reporter, at 4 µM, stronger effect = higher value

| Compound | inhibition |
| --- | --- |
| COc1cccc(-c2nnc3sc(C4CCCCC4)nn23)c1 | 55.3% (active) |
| O=C(NCC(=O)N1CCN(c2ccccc2)CC1)c1ccccc1 | -11.2% |
| Cc1sc2ncnc(N3CCN(Cc4ccccc4)CC3)c2c1-c1ccccc1 | -9.7% |
| COc1cc(C(=O)NCc2ccc(-c3nc4ccccc4s3)cc2)cc(OC)c1OC | -72.3% |
| O=C(O)c1ccc(N/N=C/c2ccc3c(c2)OCO3)cc1 | 66.8% (active) |
| O=C(/C=C\Nc1ccc2c(c1)OCO2)c1ccccn1 | 33.4% |
| Cc1cc(-c2csc(N)n2)c(C)n1Cc1ccco1 | 1.7% |
| O=C(Nc1ccc(Cl)cc1)c1cc(Br)ccc1OCC(=O)N1CCOCC1 | 40% |
| O=C(NCc1ccccc1)N1CCOCC1 | -1.5% |
| Oc1ccc2ccccc2c1/C=N/Nc1nnc(-c2ncc[nH]2)c2ccccc12 | 66.3% (active) |
| CCOc1ccc(-c2[nH]ncc2-c2ccc(Cl)cc2)c(O)c1 | 17.2% |
| COc1ccc(-c2csc(N3CCC(c4ccccc4)CC3)n2)cc1 | 13.7% |
| COC(=O)Cc1[nH]n(-c2nc3ccccc3s2)c(=O)c1C(C)=O | -18.8% |
| CC(C)(C)c1ccc(C(=O)NNC(=O)c2cccc(-n3cnnn3)c2)cc1 | 13.7% |
| Cc1ccc2nc(NC(=O)COC(=O)c3ccccn3)sc2c1 | -25.5% |
| Cc1cc(N2CCCC2)ccc1NC(=O)COc1cccc(C(F)(F)F)c1 | 60.3% (active) |
| c1cc2c(cc1C1=NNC(=NC3CC3)SC1)OCCO2 | 85.7% (active) |
| COc1ccc(NC(=O)COC(=O)C2CCC(C(C)(C)C)CC2)c([N+](=O)[O-])c1 (stereo unspecified) | 16.1% |
| N#CC(=C=[N-])c1nc2ccccc2nc1-[n+]1cccc(NC(=O)c2cccs2)c1 | 10% |
| CCSc1nsc(NC(=O)Nc2ccccc2F)n1 | -32.2% |
| N#CC(c1ccc(Cl)cc1)c1ccc2c(C(F)(F)F)cc(C(F)(F)F)nc2n1 (stereo unspecified) | 44.4% |
| Cc1cc(C)c[n+](C(C)C(=O)c2ccc(-c3ccccc3)cc2)c1 (stereo unspecified) | 53.1% (active) |

| Compound | inhibition |
| --- | --- |
| Cc1ccc(CCNC(=O)C23C[C@H]4C[C@@H](C2)CC(n2nnc(C)n2)(C4)C3)cc1 | 8.2% |
| COc1ccc(-c2nc3ccccc3s2)cc1 | -217% |
| Cc1ccccc1-n1cc(C(=O)c2cc(Cl)ccc2O)cc(C#N)c1=O | 1.1% |
| COc1ccc(-c2nn(C)c(=O)c3ccccc23)cc1NC(=O)COc1ccccc1 | 31.2% |
| Cc1ccc2nc(NC(=O)CCCC(=O)O)sc2c1 | 54.8% (active) |
| Cc1oc(-c2ccccc2Cl)nc1CN1CCCC1c1ccc(F)cc1 (stereo unspecified) | 0.4% |
| O=C(NCc1ccccc1F)C1CCCN1C(=O)Nc1cccc(F)c1 (stereo unspecified) | -1.7% |
| COc1ccc(N2C(=O)C3C4C=CC(c5ccccc5)(C3C2=O)C2C(=O)N(c3ccc(OC)cc3)C(=O)C42)cc1 (stereo unspecified) | 8% |
| CCCCn1c(SCC(=O)c2ccccc2)nc2ccsc2c1=O | 13.3% |
| Cc1oc(-c2ccc(Cl)cc2)nc1CN1CCCC(C(=O)N2CCN(C(=O)c3ccco3)CC2)C1 (stereo unspecified) | 50% (active) |
| N[C@@H](CO)c1nnc([C@H](CC(=O)O)NC(=O)C2CCNCC2)o1 | -3.6% |
| Cc1cnnn1-c1cccc([N+](=O)[O-])c1 | -9.2% |
| Cc1cccc(C(=O)c2cn[nH]c2-c2ccccc2O)c1 | -3.8% |
| COc1ccc2c(c1)cc(C(=O)N[C@H](C(=O)N1CCC(C(=O)O)CC1)C(C)C)n2C | -3.6% |
| COc1ccccc1/C=C/C(C)=O | -13.4% |
| CCN(CC)c1ccc(/C=N/NC(=O)CNC(=O)C2COc3ccccc3O2)c(O)c1 (stereo unspecified) | 69.1% (active) |
| COc1ccc(C)cc1S(=O)(=O)N(CC(N)=O)Cc1ccccc1 | -4.4% |
| O=C(O)CN1C(=O)C2C3CC(C2C1=O)C1C(c2ccc(Cl)cc2)c2sc(=O)[nH]c2SC31 (stereo unspecified) | 3.8% |
| COc1ccc(CC(=O)Nc2ccc(OC)nc2)cc1 | 6.1% |
| O=S(=O)(Nc1nc2ccccc2nc1Nc1cccc(S(=O)(=O)N2CCCCC2)c1)c1ccccc1 | 55.5% (active) |
| Cc1ccc(C)c(OCC(=O)Nc2nc3ccc([N+](=O)[O-])cc3s2)c1 | 25.2% |
| O=C(Nc1ccc(O)c(C(=O)O)c1)Oc1ccccc1 | 8.6% |

| Compound | inhibition |
| --- | --- |
| Cc1cc(=O)[nH]c(SCC(=O)Nc2ccnc3ccccc23)n1 | 26.4% |
| Cc1ccc(OCC(=O)Nc2ccc(O)c(C(=O)O)c2)cc1C | 1.5% |
| CCOC(=O)C(=CNc1ccc(NC2=NCC(C)(C)S2)cc1)C(=O)OCC | 34.9% |
| CN1/C(=C\C=C(/C#N)C(=O)Nc2ccccc2F)C(C)(C)c2ccccc21 | 23.2% |
| Cc1ccc(C)c(Sc2ccc(NC(=O)CCl)cc2)c1 | -19.5% |
| Cc1cc(C)cc(-n2ncc3c2CCCC3NC(=O)C2(C(N)=O)CC2)c1 (stereo unspecified) | 7.2% |
| COc1ccc(NC(=O)COC(=O)C2CC(=O)N(c3ccc(OC(C)C)cc3)C2)cc1 (stereo unspecified) | 6.7% |
| O=C(c1ccc(Cn2c(=O)[nH]c3ccccc3c2=O)cc1)N1CCN(c2ccccn2)CC1 | 15.4% |
| Cc1cccc(C(=O)Nc2nnc(S(=O)(=O)N3CCC(C)CC3)s2)c1 | -3.6% |
| COc1ccc(/C=N/OCC(=O)Nc2nc3ccccc3s2)cc1OC | -1.1% |
| Cc1ccc(-n2c(C)cc(C3=NNC(=NC4CC4)SC3)c2C)cc1C | -57.3% |
| COc1ccc(NC(=O)CCn2c(=O)c3cccn3c3ccccc32)c(OC)c1 | 38.3% |
| CN1/C(=C\C=C(/C#N)C(=O)Nc2ccc(Cl)cc2)C(C)(C)c2ccccc21 | 50.6% (active) |
| O=C(NC1CCCCCC1)c1ccc(OCC2CCCO2)cc1 (stereo unspecified) | -82% |
| COc1cc(/C=C2\CCOC2=O)cc(OC)c1OC | -11.1% |
| Cc1onc(-c2c(Cl)cccc2Cl)c1C(=O)NC(=S)N1CCOCC1 | 11.9% |
| COc1cc(/C=C/C(=O)O)ccc1OCc1ccccc1C#N | 18% |
| COc1ccc(/C=N/n2c(SC)nnc2-c2ccccc2)c(OC)c1OC | -38.9% |
| CCc1ccc(NC(=O)CN(C)S(=O)(=O)c2ccc3[nH]c(=O)oc3c2)cc1 | 9.7% |
| Cc1cc(Cl)ccc1OCC(=O)Nc1ccncc1 | 39.3% |
| CCOC(=O)c1[nH]c2ccc(OCC)cc2c1NC(=O)CN1CCC2(CC1)OCCO2 | -2.2% |
| O=C(O)c1ccccc1C(=O)c1ccc(Cl)cc1 | 1% |
